Assay outcomes: PubChem BioAssay, several laboratories
AI-2 QS mod = modulates the Vibrio harveyi AI-2 quorum sensing system. 0.4% of 300,000 active. Vibrio harveyi JMH597 AI-2 luminescence/OD600 ratio, 9 h; hits give low values; strain lacks LuxN and CqsS sensors; 0 = neutral-control median. activity change, % at 7.5 µM; in the data active = activity change below about -75%, passing the limit was not always enough;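 also: luminescence divided by OD600 gain over 9 h not by final OD600 alone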
Mot1-301 SUMO = inhibitors of SUMOylation pathway: yeast Mot1-301 growth rescue; 1% of 320,000 active; S. cerevisiae Mot1-301 growth rescue, ATP luminescence, 38.5C; percent above DMSO median, 100 means doubled; growth rescue, % at 18.8 µM;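 active = every valid replicate shows activation above 250% relative to neutral control wells; inactive = the rest, any valid replicate at or below 250%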
aDG glyco act = increases alpha dystroglycan glycosylation; Pro5-aDG cells, alpha-DG glycosylation AlphaScreen (IIH6); 0% Pro5, 100% B10-LARGE cell signal; activation, % at 10 µM; 0.22% of 360,000 active;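 active = activation of at least 8% versus controls, or a plate z-score of at least 8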;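 also: Pro5 are CHO cells carrying HIG-tagged alpha-DG that lacks glycosylation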
Bfl-1 A1 inh = inhibitors of the anti-apoptotic protein A1, read as caspase activation | MEF A1-2A-BIM cells, Caspase-Glo 3/7 luminescence, 3 h; percent of clofoctol response, vehicle zero | 0.066% of 330,000 active | caspase activation, % (concentration not given with the values) | AID 2462;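 active = over half of replicate activation scores above 10%, or exactly half above 10 with the replicate mean above 10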
ARNT-TACC3 inh = ARNT/TACC3 interaction disruption. Q9Y6A5. AlphaScreen His-ARNT PAS-B/GST-TACC3 binding, luminescence; TACC3 fragment carries E629A point mutation. inhibition, % at 9.99 µM. 0.66% of 390,000 active. AID 623870;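 active = mean inhibition of replicates at least 50% and at least half of replicates each reaching 50%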
ARNT Alpha ctr = counter-screen for ARNT/TACC3 inhibitors: AlphaScreen artifacts; shares compounds with ARNT-TACC3 inh; His-ARNT PASB-GST AlphaScreen artifact counter-screen, luminescence; AC50, µM (top dose mostly 68 µM); 50% of 1,200 active; AID 651705;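 active = every separate test run was called active for a drop in luminescence, with AC50 within twice the top valid dose, actives reach about 71 µM in these data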
Numbers stand for hits. Hits are enriched below; roughly 1.8% of the tested compounds scored in any of these assays.

CC(C)(C)OC(=O)N1CCN(Cc2ccc(O)c3ncccc23)CC1 was read as ARNT Alpha ctr 1.1µM.
For CCOC(=O)c1cnc(-n2[nH]c(C)cc2=O)[nH]c1=O the results were AI-2 QS mod inactive, Mot1-301 SUMO inactive, aDG glyco act inactive, Bfl-1 A1 inh inactive, ARNT-TACC3 inh 69.8 and ARNT Alpha ctr 12.7µM.
`Cc1cc(=O)[nH]c(-n2[nH]c3c(c2=O)CCCC3)n1` gave AI-2 QS mod inactive, aDG glyco act inactive, Bfl-1 A1 inh inactive, ARNT-TACC3 inh 58.1 and ARNT Alpha ctr inactive.
For O=[N+]([O-])c1ccc(-c2nnc(-c3ccccc3)c(NCCCO)n2)cc1 the results were AI-2 QS mod inactive, Mot1-301 SUMO inactive, aDG glyco act inactive, Bfl-1 A1 inh inactive and ARNT-TACC3 inh inactive.
O=C(C1CC1)N1CCc2cc(Br)cc(S(=O)(=O)NCc3ccccn3)c21 was read as AI-2 QS mod inactive, Mot1-301 SUMO inactive, aDG glyco act inactive, Bfl-1 A1 inh inactive, ARNT-TACC3 inh 51.8 and ARNT Alpha ctr inactive.
For CCC1(CC)NC(=O)N(CC(=O)OCC(=O)Nc2ccccc2[N+](=O)[O-])C1=O the results were AI-2 QS mod inactive, Mot1-301 SUMO inactive, aDG glyco act inactive, Bfl-1 A1 inh inactive and ARNT-TACC3 inh inactive.
`COc1ccc(CNC(=O)Nc2ccc(C)c(C)c2)cc1` gave AI-2 QS mod inactive, Mot1-301 SUMO inactive, aDG glyco act inactive, Bfl-1 A1 inh inactive and ARNT-TACC3 inh inactive.
`CSc1ncccc1C(=O)N1CCN(S(=O)(=O)c2cc(C)ccc2C)CC1` gave AI-2 QS mod inactive, Mot1-301 SUMO inactive, aDG glyco act inactive, Bfl-1 A1 inh inactive and ARNT-TACC3 inh inactive.
Screening O=C(Nc1ccccn1)C(=O)Nc1ccccn1 returned AI-2 QS mod inactive, Mot1-301 SUMO inactive, aDG glyco act inactive, Bfl-1 A1 inh inactive and ARNT-TACC3 inh inactive.
`O=C(N[C@H]1CC[C@@H](CCn2cc(-c3ccccn3)nn2)O[C@H]1CO)c1ccc(F)cc1` gave ARNT-TACC3 inh 60 and ARNT Alpha ctr 43µM.
Screening O=C(NCc1ccccc1)c1cccc(COc2ccccc2Cl)c1 returned AI-2 QS mod inactive, Mot1-301 SUMO inactive, aDG glyco act inactive and Bfl-1 A1 inh inactive.
`COc1cccc(OC)c1OCCOc1ccc(C(=O)c2ccccc2)cc1` gave AI-2 QS mod inactive, Mot1-301 SUMO inactive, aDG glyco act inactive, Bfl-1 A1 inh inactive and ARNT-TACC3 inh inactive.
CNc1nc(C(=O)O)nc(N2CCOCC2)n1 was read as AI-2 QS mod inactive, Mot1-301 SUMO inactive, aDG glyco act inactive, Bfl-1 A1 inh inactive, ARNT-TACC3 inh 56.4 and ARNT Alpha ctr inactive.
For O=C(CN1C(=O)c2ccccc2C1=O)Nc1cccc(O)c1 the results were AI-2 QS mod inconclusive, Mot1-301 SUMO inactive, aDG glyco act inactive, Bfl-1 A1 inh inactive and ARNT-TACC3 inh inactive.
Screening O=C(C[C@H]1C=C[C@@H](NC(=O)Nc2ccccc2)[C@@H](CO)O1)NCc1ccccn1 returned ARNT-TACC3 inh 35 and ARNT Alpha ctr inactive.
CCOc1ccc(NC(=O)c2cc3ccccc3cc2OC)cc1 was read as AI-2 QS mod inactive, Mot1-301 SUMO inactive, aDG glyco act inactive, Bfl-1 A1 inh inactive and ARNT-TACC3 inh inactive.
`COc1ccc(OC)c(NC(=O)Cc2coc3ccc(C)cc23)c1` gave AI-2 QS mod inactive, Mot1-301 SUMO inactive, aDG glyco act inactive, Bfl-1 A1 inh inactive and ARNT-TACC3 inh inactive.
For O=C(NC[C@H]1[C@@H](c2ccccc2)[C@@H](CO)N1Cc1ccccn1)C1CC1 the results were ARNT-TACC3 inh 47.9 and ARNT Alpha ctr inactive.
For O=C(C[C@@H]1CC[C@H](NC(=O)Nc2cc(F)ccc2F)[C@@H](CO)O1)Nc1ccc(-c2ccccc2)cc1 the results were ARNT-TACC3 inh 54 and ARNT Alpha ctr inactive.
For O=[N+]([O-])c1ccc(Sc2ncccn2)c([N+](=O)[O-])c1 the results were AI-2 QS mod inactive, Mot1-301 SUMO inactive, aDG glyco act inactive, Bfl-1 A1 inh inactive and ARNT-TACC3 inh inactive.
`c1ccc(CCNc2nc(-c3ccccn3)nnc2-c2ccccc2)cc1` gave ARNT Alpha ctr 2.48µM.
For COc1cc2c(cc1OC)-c1cc(Nc3ccccc3C)nc(=O)n1CC2 the results were AI-2 QS mod inactive, Mot1-301 SUMO inactive, aDG glyco act inactive, Bfl-1 A1 inh inactive and ARNT-TACC3 inh inactive.
`Cc1ccc(C(C)C)cc1OCC(=O)Nc1nnc(C2CC2)s1` gave Mot1-301 SUMO inactive, aDG glyco act inactive, Bfl-1 A1 inh inactive and ARNT-TACC3 inh inactive.
`CC(=O)NC(c1ccco1)c1cc(F)c2cccnc2c1O` (stereo not given) gave Mot1-301 SUMO inactive, aDG glyco act inactive, Bfl-1 A1 inh inactive, ARNT-TACC3 inh 57.5 and ARNT Alpha ctr 45.4µM.
Screening CCC(=O)N1CCc2cc(S(=O)(=O)CCC(=O)Nc3ccc(OC)cc3)ccc21 returned AI-2 QS mod inactive, Mot1-301 SUMO inactive, aDG glyco act inactive, Bfl-1 A1 inh inactive and ARNT-TACC3 inh inactive.
`O=S(=O)(NC1CCN(Cc2ccccc2)CC1)c1ccc(F)c(F)c1` gave aDG glyco act inactive.
O=C(NCCCn1ccnc1)C(F)(F)C(F)(F)C(=O)NCCCn1ccnc1 was read as AI-2 QS mod inactive, Mot1-301 SUMO inactive, aDG glyco act inactive, Bfl-1 A1 inh inactive, ARNT-TACC3 inh 50.6 and ARNT Alpha ctr inactive.
`Cc1ccc2nc(NCc3ccccc3)c(C=NCc3cccnc3)c(=O)n2c1` gave AI-2 QS mod inactive, Mot1-301 SUMO inactive, aDG glyco act inactive, Bfl-1 A1 inh inactive and ARNT-TACC3 inh inactive.
For COc1ccc(C(=O)Nc2nc3ccccc3[nH]2)cc1S(=O)(=O)N1CCOCC1 the results were AI-2 QS mod inactive, Mot1-301 SUMO inactive, aDG glyco act inactive, Bfl-1 A1 inh inactive, ARNT-TACC3 inh 50.8 and ARNT Alpha ctr inactive.
For Nc1ccc(C(=O)Nc2ccc3c(O)cc(S(=O)(=O)O)cc3c2)cc1 the results were aDG glyco act inactive, ARNT-TACC3 inh 69.3 and ARNT Alpha ctr inactive.
c1c[nH]c(CN2CCN(Cc3ncc[nH]3)CC2)n1 was read as aDG glyco act inactive, ARNT-TACC3 inh 53 and ARNT Alpha ctr inactive.
For Oc1c(Br)cccc1/C=N/c1ncn[nH]1 the results were AI-2 QS mod inactive, Mot1-301 SUMO inactive, aDG glyco act inactive, Bfl-1 A1 inh inactive, ARNT-TACC3 inh 51.3 and ARNT Alpha ctr inactive.
Screening c1ccc(CN=C2NN=C(c3cc4ccccc4o3)CS2)cc1 returned AI-2 QS mod inactive, Mot1-301 SUMO inactive, aDG glyco act inactive and Bfl-1 A1 inh inactive.
`Cc1cccc(C)c1NC(=O)CSc1nnc(-c2ccoc2C)n1CCc1ccccc1` gave AI-2 QS mod inactive, Mot1-301 SUMO inactive, aDG glyco act inactive, Bfl-1 A1 inh inactive and ARNT-TACC3 inh inactive.
`CN(C)S(=O)(=O)c1cccc(NC(=O)CSc2cccc3cccnc23)c1` gave AI-2 QS mod inactive, Mot1-301 SUMO inactive, aDG glyco act inactive, Bfl-1 A1 inh inactive, ARNT-TACC3 inh 64.5 and ARNT Alpha ctr 11.8µM.
Cc1cccc(Nc2nc(-c3ccccn3)cs2)n1 was read as AI-2 QS mod inactive, Mot1-301 SUMO inactive, aDG glyco act inactive, Bfl-1 A1 inh inactive, ARNT-TACC3 inh 72.7 and ARNT Alpha ctr 46.7µM.
For COc1ccc(CCN2C(=O)CC(Cc3ccc(Br)cc3)C2=O)cc1OC (stereo not given) the results were AI-2 QS mod inactive, Mot1-301 SUMO inactive, aDG glyco act inactive, Bfl-1 A1 inh inactive and ARNT-TACC3 inh inactive.
